# The panel holds about 83,000 compounds, 20% with a hit somewhere; the sample as a whole holds those more often.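 Note: values are percent growth. 100 is the growth of untreated cells, values between 100 and 0 indicate rising inhibition; between -100 and 0 indicates cell death.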 Active and inactive are the calls of the source. Rule for the calls: active = growth percent below 10; inactive = the rest.
# System: MALME-3M melanoma
# Experiment: NCI-60 one-dose screen, 48 h (100 = growth as untreated, 0 = no growth, -100 = all killed)
# Conditions: 10 µM unless noted
row,SMILES,growth
1,CC(=O)C(CO)C(=O)Nc1ccccc1 (stereo unspecified),109% (inactive)
2,Cc1nc2ccccc2c(=O)n1-c1cccc(OCc2cn(-c3cccc(O)c3)nn2)c1,104% (inactive)
3,CCCCCCCCCCN1CC2CCCCC2C1 (stereo unspecified),108% (inactive)
4,CCCCN(CCC)CCCCCCCCCCN1CCCc2ccccc21,74.3% (inactive)
5,C/C=C(/C)C(=O)OC1C=C(CO)C(=O)C(OC(=O)/C(C)=C\C)C1C(C)C (stereo unspecified),-91.2% (active)
6,O=C1C(Cl)=C(Nc2ccc(Nc3ccccc3)c(NC3=C(Cl)C(=O)c4ccccc4C3=O)c2)C(=O)c2ccccc21,39.4% (inactive)
7,CN1CCN(Cc2ccc(NC(=O)c3cncc(C#Cc4c(N)ncc5ccc(F)cc45)c3)cc2C(F)(F)F)CC1,-80.7% (active)
8,COc1cccc(CNC(=O)c2cccc(C3CC(=O)c4c(cc(OC)c(OC)c4OC)O3)c2)c1 (stereo unspecified),71.3% (inactive)
9,COC(=O)C1CC(=O)N(C(=O)Nc2ccc(Cl)cc2Cl)C1 (stereo unspecified),108% (inactive)
10,O=C(/C=C\c1ccc(NCc2ccc(C(=O)O)cc2)cc1)CCl,88.8% (inactive)
11,CC1(C)NC(=S)NC1=O,106% (inactive)
12,Cc1ccc(C(=O)Nc2ccc(CN3CCN(C)CC3)c(C(F)(F)F)c2)cc1C#Cc1cncc2ncccc12,-88.9% (active)
13,COc1ccc(-c2nc(N)n(C(=S)Nc3ccccc3)n2)cc1,89.5% (inactive)
14,O=C(O)c1ccc(-c2nn(-c3ccc(C(=O)O)cc3)cc2CNc2ccc(Br)cc2)cc1,106% (inactive)
15,CCS(=O)(=O)N[C@@H]1O[C@H](COC(C)=O)C(OC(C)=O)[C@H](OC(C)=O)C1OC(C)=O (stereo partly specified),115% (inactive)
16,CCC(C)(C)c1ccc(OCCCCCCN2CCN(c3ccc(C)c(Cl)c3)CC2)cc1,86.7% (inactive)
17,Cc1ncc(C(=O)Nc2ccc(CN3CCN(C)CC3)c(C(F)(F)F)c2)cc1C#Cc1c(N)ncc2ccccc12,-84.9% (active)
18,COc1ccc2cnc(N)c(C#Cc3cc(C(=O)Nc4ccc(CN5CCN(C)CC5)c(C(F)(F)F)c4)cnc3C)c2c1,-66.4% (active)

row,SMILES,growth
1,COc1ccc(-c2nc(SCC(C)C)nc(Nc3ccc(C(=O)O)cc3)c2C#N)cc1,-57.7% (active)
2,CCCCCCCCCCCCCCCCC(=O)O.CCCCCCCCCCCCCCCCCC(=O)O.CCCCCCCCCCCCCCCCCC(=O)O.CCCCCCCCCCCCCCCCCC(=O)O.CCCCCCCCCCCCCCCCCC(=O)O.CO[CH-]OC12COC1CC(O)C1(C)C(O)C(OC(C)O)C3=C(C)C(OC(=O)C(O)C([NH-])c4ccccc4)CC(O)(C(OC(=O)c4ccccc4)C21)C3(C)C.[Cu+].[Zn].[Zn].[Zn].[Zn].[Zn] (stereo unspecified),69.5% (inactive)
3,CCCNC(=O)Oc1ccc(/C(=C(/C)Cc2ccc(OC)cc2)c2ccc(OCCN3CCCCC3)cc2)cc1,112% (inactive)
4,CC(=O)CCS(=O)c1ccccc1 (stereo unspecified),97.2% (inactive)
5,N#CC1=C(N2CCOCC2)NC2c3ccccc3Sc3ccccc3N2C1=N (stereo unspecified),103% (inactive)
6,CC(C)(C)OC(=O)N1C/C(=C\c2ccccc2)C(=O)/C(=C/c2ccccc2)C1,113% (inactive)
7,CC([C@H]1CCC2C3CCC4C[C@@H](N)CC[C@]4(C)C3CC[C@@]21C)N(C)C (stereo partly specified),5.88% (active)
8,CCN(CC)c1ccc2nc3ccc(N=Nc4ccc(O)cc4)cc3[n+](-c3ccccc3)c2c1,35.4% (inactive)
9,CC(C)CSc1nc(-c2ccc(F)cc2)c(C#N)c(N2CCCCC2)n1,86.1% (inactive)
10,Cc1ccc(C(=O)Nc2ccc(CN3CCN(C)CC3)c(C(F)(F)F)c2)cc1C#Cc1cnc(N)c2ccc(C#N)cc12,-51.9% (active)
11,CCCCCN1CCN(C(CC(=O)c2ccccc2)C(=O)c2ccccc2)CC1 (stereo unspecified),50.4% (inactive)
12,COc1ccc2cc(C(C)C(=O)Nc3ccc(S(=O)(=O)Nc4cc(C)on4)cc3)ccc2c1 (stereo unspecified),115% (inactive)
13,CN1CCN(Cc2ccc(NC(=O)c3ccc(C#Cc4c(N)ncc5ccc(F)cc45)cc3)cc2C(F)(F)F)CC1,-88.1% (active)
14,CSC1=Nc2c(c(C)c(-c3ccccc3)n2CCCCl)C2=NC(=O)CN12,82.8% (inactive)
15,Cc1ncc(C(=O)Nc2ccc(CN3CCN(C)CC3)c(C(F)(F)F)c2)cc1C#Cc1cnc(NC2CC2)c2ncccc12,-88.5% (active)
16,Oc1ccc([S+](c2ccc(O)cc2)c2ccc(O)cc2)cc1,106% (inactive)
17,CCCNC(=O)Oc1ccc(/C(=C(/CC)Cc2ccccc2)c2ccc(OCCN(CC)CC)cc2)cc1,79.6% (inactive)

# System: MDA-MB-231 breast
# Experiment: as above
# Conditions: 10 µM unless noted
row,SMILES,growth
1,Cc1cc(CSc2ccc(Cl)cc2)ccc1N,61.9% (inactive)
2,CC(=O)C(CO)C(=O)Nc1ccccc1 (stereo unspecified),102% (inactive)
3,Cc1nc2ccccc2c(=O)n1-c1cccc(OCc2cn(-c3cccc(O)c3)nn2)c1,78.3% (inactive)
4,CCCCCCCCCCN1CC2CCCCC2C1 (stereo unspecified),34.1% (inactive)
5,C/C=C(/C)C(=O)OC1C=C(CO)C(=O)C(OC(=O)/C(C)=C\C)C1C(C)C (stereo unspecified),-61.2% (active)
6,O=C1C(Cl)=C(Nc2ccc(Nc3ccccc3)c(NC3=C(Cl)C(=O)c4ccccc4C3=O)c2)C(=O)c2ccccc21,58.5% (inactive)
7,CN1CCN(Cc2ccc(NC(=O)c3cncc(C#Cc4c(N)ncc5ccc(F)cc45)c3)cc2C(F)(F)F)CC1,-38.4% (active)
8,COc1cccc(CNC(=O)c2cccc(C3CC(=O)c4c(cc(OC)c(OC)c4OC)O3)c2)c1 (stereo unspecified),76.8% (inactive)
9,COC(=O)C1CC(=O)N(C(=O)Nc2ccc(Cl)cc2Cl)C1 (stereo unspecified),95.3% (inactive)
10,O=C(/C=C\c1ccc(NCc2ccc(C(=O)O)cc2)cc1)CCl,91.4% (inactive)
11,Cc1ccc(C(=O)Nc2ccc(CN3CCN(C)CC3)c(C(F)(F)F)c2)cc1C#Cc1cncc2ncccc12,-97% (active)
12,COc1ccc(-c2nc(N)n(C(=S)Nc3ccccc3)n2)cc1,93.9% (inactive)
13,O=C(O)c1ccc(-c2nn(-c3ccc(C(=O)O)cc3)cc2CNc2ccc(Br)cc2)cc1,115% (inactive)
14,CCS(=O)(=O)N[C@@H]1O[C@H](COC(C)=O)C(OC(C)=O)[C@H](OC(C)=O)C1OC(C)=O (stereo partly specified),110% (inactive)
15,CCC(C)(C)c1ccc(OCCCCCCN2CCN(c3ccc(C)c(Cl)c3)CC2)cc1,115% (inactive)
16,Cc1ncc(C(=O)Nc2ccc(CN3CCN(C)CC3)c(C(F)(F)F)c2)cc1C#Cc1c(N)ncc2ccccc12,-96.6% (active)
17,COc1ccc2cnc(N)c(C#Cc3cc(C(=O)Nc4ccc(CN5CCN(C)CC5)c(C(F)(F)F)c4)cnc3C)c2c1,9.87% (active)
18,COc1ccc(-c2nc(SCC(C)C)nc(Nc3ccc(C(=O)O)cc3)c2C#N)cc1,109% (inactive)

row,SMILES,growth
1,CCCCCCCCCCCCCCCCC(=O)O.CCCCCCCCCCCCCCCCCC(=O)O.CCCCCCCCCCCCCCCCCC(=O)O.CCCCCCCCCCCCCCCCCC(=O)O.CCCCCCCCCCCCCCCCCC(=O)O.CO[CH-]OC12COC1CC(O)C1(C)C(O)C(OC(C)O)C3=C(C)C(OC(=O)C(O)C([NH-])c4ccccc4)CC(O)(C(OC(=O)c4ccccc4)C21)C3(C)C.[Cu+].[Zn].[Zn].[Zn].[Zn].[Zn] (stereo unspecified),13.8% (inactive)
2,O=C1c2cc([N+](=O)[O-])ccc2-c2cc(Cl)c(NC(=O)C(F)(F)F)cc21,109% (inactive)
3,CCCNC(=O)Oc1ccc(/C(=C(/C)Cc2ccc(OC)cc2)c2ccc(OCCN3CCCCC3)cc2)cc1,79.5% (inactive)
4,CC(=O)CCS(=O)c1ccccc1 (stereo unspecified),106% (inactive)
5,N#CC1=C(N2CCOCC2)NC2c3ccccc3Sc3ccccc3N2C1=N (stereo unspecified),98.7% (inactive)
6,CC(C)(C)OC(=O)N1C/C(=C\c2ccccc2)C(=O)/C(=C/c2ccccc2)C1,79.9% (inactive)
7,N#Cc1ccc(NC2c3ccccc3CC2O)cc1 (stereo unspecified),114% (inactive)
8,CC([C@H]1CCC2C3CCC4C[C@@H](N)CC[C@]4(C)C3CC[C@@]21C)N(C)C (stereo partly specified),58% (inactive)
9,CCN(CC)c1ccc2nc3ccc(N=Nc4ccc(O)cc4)cc3[n+](-c3ccccc3)c2c1,20.9% (inactive)
10,CC(C)CSc1nc(-c2ccc(F)cc2)c(C#N)c(N2CCCCC2)n1,101% (inactive)
11,Cc1ccc(C(=O)Nc2ccc(CN3CCN(C)CC3)c(C(F)(F)F)c2)cc1C#Cc1cnc(N)c2ccc(C#N)cc12,11.2% (inactive)
12,COc1ccc2cc(C(C)C(=O)Nc3ccc(S(=O)(=O)Nc4cc(C)on4)cc3)ccc2c1 (stereo unspecified),117% (inactive)
13,CN1CCN(Cc2ccc(NC(=O)c3ccc(C#Cc4c(N)ncc5ccc(F)cc45)cc3)cc2C(F)(F)F)CC1,-72.5% (active)
14,CSC1=Nc2c(c(C)c(-c3ccccc3)n2CCCCl)C2=NC(=O)CN12,65.2% (inactive)
15,Cc1ncc(C(=O)Nc2ccc(CN3CCN(C)CC3)c(C(F)(F)F)c2)cc1C#Cc1cnc(NC2CC2)c2ncccc12,-97.3% (active)
16,Oc1ccc([S+](c2ccc(O)cc2)c2ccc(O)cc2)cc1,117% (inactive)
17,Oc1ccc2ccccc2c1/C=N\Nc1ccccn1,25.1% (inactive)
18,CCCNC(=O)Oc1ccc(/C(=C(/CC)Cc2ccccc2)c2ccc(OCCN(CC)CC)cc2)cc1,60.8% (inactive)
